Assay results reported in PubChem BioAssay (NCATS).
Records with an inconclusive call do not appear. Activity calls are given as the source filed them. The call rests on the fitted dose curve; tested in HEK293 reporter line.

assay: qHTS for Inhibitors of the Functional Ribonucleoprotein Complex (vRNP) of Lassa (LASV) Arenavirus: Viability assay - alamar blue signal for LASV Primary Screen (AID 1347083); conditions: cell viability, alamar blue fluorescence (LASV minigenome counter-screen); series mostly up to 57.5 µM; activity change, negative = reduced viability: at the top concentration
Further: nearly all actives have a fitted effect of over 80% in size.
On the % scale 0 is the no-effect control and ±100 the full control effect.

SMILES	activity change, negative = reduced viability	Potency
O=C1OC(OC(=O)c2cccnc2Nc2cccc(C(F)(F)F)c2)c2ccccc21 (stereo not drawn)	1.27% (inactive)	
C=CCSCC1Nc2cc(Cl)c(S(N)(=O)=O)cc2S(=O)(=O)N1 (stereo not drawn)	-0.657% (inactive)	
C=CCc1ccccc1OCC(O)CNC(C)C (stereo not drawn)		inactive
FC(F)(F)C(F)(F)C(F)(F)C(F)(F)C(F)(F)C(F)(F)C(F)(F)C(F)(F)Br	1.13% (inactive)	
Nc1ccc(N=Nc2ccccc2)c(N)n1	-5.45% (inactive)	
C[N+]1(CC2COC(c3ccccc3)(C3CCCCC3)O2)CCCCC1 (stereo not drawn)	2.85% (inactive)	
O=C1C(c2[nH]c3ccccc3c2O)=Nc2ccccc21	15.9% (inactive)	
Oc1c(Cl)cc(Cl)c2cccnc12		inactive
NC(=O)CCCCC1CCSS1 (stereo not drawn)	3.21% (inactive)	
CC(C)(Cc1c[nH]c2ccccc12)NCC(O)COc1ccccc1C#N (stereo not drawn)	-9.34% (inactive)	
COc1cc2[nH]c(=O)[nH]c(=O)c2cc1OC	-2.15% (inactive)	
CC(Oc1c(Cl)cccc1Cl)C1=NCCN1 (stereo not drawn)	-2.43% (inactive)	
O=C1c2ccccc2C(=O)C1c1ccc(Br)cc1	1.1% (inactive)	
CCCCOc1cc(C(=O)OCCN(CC)CC)ccc1N	13.8% (inactive)	
C=C1C[C@H]2[C@@H]3C=C(C)C4=CC(=O)CC[C@]4(C)[C@H]3CC[C@]2(C)[C@@]1(OC(C)=O)C(C)=O	2.04% (inactive)	
C[C@]12CCC(=O)C=C1CC[C@@H]1[C@@H]2[C@@H](O)C[C@@]2(C)[C@H]1CC[C@]2(O)C(=O)CO		inactive
Cc1c(Cl)cccc1Nc1ccccc1C(=O)O	-4.26% (inactive)	
CCC(=O)O[C@]1(C(=O)SCF)[C@H](C)C[C@H]2[C@@H]3C[C@H](F)C4=CC(=O)C=C[C@]4(C)[C@@]3(F)[C@@H](O)C[C@@]21C	-6.65% (inactive)	
CCN(CC)CCOC(=O)C(c1ccccc1)c1ccccc1	15.1% (inactive)	
CCCCc1cc2ccccc2c(OCCN(C)C)n1	-6.98% (inactive)	

SMILES	activity change, negative = reduced viability	Potency
CCCC(=O)OC[C@@H](OC(=O)CCC)[C@@H](OC(=O)CCC)[C@H](Cn1c2nc(=O)[nH]c(=O)c-2nc2cc(C)c(C)cc21)OC(=O)CCC	0.11% (inactive)	
C[N+]1(CC2COC(c3ccccc3)(c3ccccc3)O2)CCCCC1 (stereo not drawn)	-2.27% [at 24.7 µM] (inactive)	
CCN(CC)C(=O)c1cccc(C)c1	0.808% (inactive)	
NNC(=O)CP(=O)(c1ccccc1)c1ccccc1	5.99% (inactive)	
CN(C)CCCO[C@@H]1[C@H]2OC(C)(C)O[C@H]2O[C@@H]1C(O)CO (stereo partly drawn)	0.936% (inactive)	
CC(C)(Oc1ccc(CCNC(=O)c2ccc(Cl)cc2)cc1)C(=O)O		inactive
CC(C)OC(=O)C(C(=O)OC(C)C)=C1SC=CS1		inactive
NCCc1cnc[nH]1		inactive
O=c1[nH]c2ccccc2c(=O)n1CCCl	10.1% (inactive)	
C[C@]12CCC(=O)C=C1C=C[C@@H]1[C@@H]2CC[C@@]2(C)[C@H]1CC[C@@]21CCC(=O)O1	2.67% (inactive)	
C[C@]12CC[C@@H]3c4ccc(O)cc4CC[C@H]3[C@@H]1CCC2=O		inactive
CN(C)CCN1C(=O)c2ccccc2N(C)c2ccccc21	-0.193% (inactive)	
CN1C[C@H](C(=O)N[C@]2(C)O[C@@]3(O)[C@@H]4CCCN4C(=O)[C@H](Cc4ccccc4)N3C2=O)C[C@@H]2c3cccc4[nH]cc(c34)C[C@H]21		inactive
CCC1Nc2cc(Cl)c(S(N)(=O)=O)cc2S(=O)(=O)N1 (stereo not drawn)	3.37% (inactive)	
CC(O)COc1ccccc1 (stereo not drawn)	1.05% (inactive)	
CCN(CC)CC(=O)OCC(=O)[C@@]1(O)CC[C@H]2[C@@H]3CCC4=CC(=O)CC[C@]4(C)[C@H]3[C@@H](O)C[C@@]21C	-0.0252% (inactive)	
CC(C)c1cc2c(cc1S(=O)(=O)O)[C@@]1(C)CCC[C@@](C)(C(=O)O)[C@@H]1CC2	2.69% (inactive)	
C[C@@H]1CC[C@@]2(OC1)O[C@H]1C[C@H]3[C@@H]4CC[C@H]5C[C@@H](O)CC[C@]5(C)[C@H]4CC(=O)[C@]3(C)[C@H]1[C@@H]2C	-7.37% [at 5.82 µM] (inactive)	
CC1=CC(=O)c2ccccc2C1=O		inactive

assay: qHTS for Inhibitors of the Functional Ribonucleoprotein Complex (vRNP) of Lymphocytic Choriomeningitis Arenaviruses (LCMV): Viability assay - alamar blue signal for LCMV Primary Screen (AID 1347085); conditions: alamar blue viability counter-screen, LCMV vRNP screen cells; series mostly up to 57.5 µM; activity change, negative = lower viability: at the top concentration

SMILES	activity change, negative = lower viability	Potency
O=C1OC(OC(=O)c2cccnc2Nc2cccc(C(F)(F)F)c2)c2ccccc21 (stereo not drawn)	-3.39% (inactive)	
C=CCSCC1Nc2cc(Cl)c(S(N)(=O)=O)cc2S(=O)(=O)N1 (stereo not drawn)	3.5% (inactive)	
C=CCc1ccccc1OCC(O)CNC(C)C (stereo not drawn)		inactive
FC(F)(F)C(F)(F)C(F)(F)C(F)(F)C(F)(F)C(F)(F)C(F)(F)C(F)(F)Br	2.94% (inactive)	
Nc1ccc(N=Nc2ccccc2)c(N)n1	-2.62% (inactive)	
C[N+]1(CC2COC(c3ccccc3)(C3CCCCC3)O2)CCCCC1 (stereo not drawn)	-0.569% (inactive)	
O=C1C(c2[nH]c3ccccc3c2O)=Nc2ccccc21	13.4% (inactive)	
Oc1c(Cl)cc(Cl)c2cccnc12		inactive
NC(=O)CCCCC1CCSS1 (stereo not drawn)	-0.204% (inactive)	
CC(C)(Cc1c[nH]c2ccccc12)NCC(O)COc1ccccc1C#N (stereo not drawn)	-0.821% (inactive)	
COc1cc2[nH]c(=O)[nH]c(=O)c2cc1OC	1.57% (inactive)	
CC(Oc1c(Cl)cccc1Cl)C1=NCCN1 (stereo not drawn)	-0.164% (inactive)	
O=C1c2ccccc2C(=O)C1c1ccc(Br)cc1	0.702% (inactive)	
CCCCOc1cc(C(=O)OCCN(CC)CC)ccc1N	11.1% (inactive)	
C=C1C[C@H]2[C@@H]3C=C(C)C4=CC(=O)CC[C@]4(C)[C@H]3CC[C@]2(C)[C@@]1(OC(C)=O)C(C)=O	30.4% (inactive)	
C[C@]12CCC(=O)C=C1CC[C@@H]1[C@@H]2[C@@H](O)C[C@@]2(C)[C@H]1CC[C@]2(O)C(=O)CO		inactive
Cc1c(Cl)cccc1Nc1ccccc1C(=O)O	-3.85% (inactive)	
CCC(=O)O[C@]1(C(=O)SCF)[C@H](C)C[C@H]2[C@@H]3C[C@H](F)C4=CC(=O)C=C[C@]4(C)[C@@]3(F)[C@@H](O)C[C@@]21C	-88.7% (inactive)	
CCN(CC)CCOC(=O)C(c1ccccc1)c1ccccc1	16.7% (inactive)	
CCCCc1cc2ccccc2c(OCCN(C)C)n1	-5.65% (inactive)	

SMILES	activity change, negative = lower viability	Potency
CCCC(=O)OC[C@@H](OC(=O)CCC)[C@@H](OC(=O)CCC)[C@H](Cn1c2nc(=O)[nH]c(=O)c-2nc2cc(C)c(C)cc21)OC(=O)CCC	10.1% (inactive)	
C[N+]1(CC2COC(c3ccccc3)(c3ccccc3)O2)CCCCC1 (stereo not drawn)	1.96% [at 24.7 µM] (inactive)	
CCN(CC)C(=O)c1cccc(C)c1	-0.0451% (inactive)	
NNC(=O)CP(=O)(c1ccccc1)c1ccccc1	5.09% (inactive)	
CN(C)CCCO[C@@H]1[C@H]2OC(C)(C)O[C@H]2O[C@@H]1C(O)CO (stereo partly drawn)	-10.6% (inactive)	
CC(C)(Oc1ccc(CCNC(=O)c2ccc(Cl)cc2)cc1)C(=O)O		inactive
CC(C)OC(=O)C(C(=O)OC(C)C)=C1SC=CS1		inactive
NCCc1cnc[nH]1		inactive
O=c1[nH]c2ccccc2c(=O)n1CCCl	-3.95% (inactive)	
C[C@]12CCC(=O)C=C1C=C[C@@H]1[C@@H]2CC[C@@]2(C)[C@H]1CC[C@@]21CCC(=O)O1	-12.8% (inactive)	
C[C@]12CC[C@@H]3c4ccc(O)cc4CC[C@H]3[C@@H]1CCC2=O		inactive
CN(C)CCN1C(=O)c2ccccc2N(C)c2ccccc21	-4.32% (inactive)	
CN1C[C@H](C(=O)N[C@]2(C)O[C@@]3(O)[C@@H]4CCCN4C(=O)[C@H](Cc4ccccc4)N3C2=O)C[C@@H]2c3cccc4[nH]cc(c34)C[C@H]21		inactive
CCC1Nc2cc(Cl)c(S(N)(=O)=O)cc2S(=O)(=O)N1 (stereo not drawn)	3.33% (inactive)	
CC(O)COc1ccccc1 (stereo not drawn)	0.137% (inactive)	
CCN(CC)CC(=O)OCC(=O)[C@@]1(O)CC[C@H]2[C@@H]3CCC4=CC(=O)CC[C@]4(C)[C@H]3[C@@H](O)C[C@@]21C	-8.47% (inactive)	
CC(C)c1cc2c(cc1S(=O)(=O)O)[C@@]1(C)CCC[C@@](C)(C(=O)O)[C@@H]1CC2	6.56% (inactive)	
C[C@@H]1CC[C@@]2(OC1)O[C@H]1C[C@H]3[C@@H]4CC[C@H]5C[C@@H](O)CC[C@]5(C)[C@H]4CC(=O)[C@]3(C)[C@H]1[C@@H]2C	-0.186% [at 5.82 µM] (inactive)	
CC1=CC(=O)c2ccccc2C1=O		inactive
